Assay results published in PubChem BioAssay (NCI).
Compounds without any hit were thinned out: in the full panel of roughly 83,000, 20% have a hit.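 96-well plates, one dose, 48 hours. Percent growth reported; active if below 10.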 Unmarked numbers belong to inactive results. Calls of active or inactive are those of the source.

system: MDA-MB-468 breast; assay: NCI-60 one-dose screen, 48 h (100 = growth as untreated, 0 = no growth, -100 = all killed); settings: 10 µM unless noted

Row | SMILES | growth
1 | Cc1ccc(/C=C2\CN(Cc3cn(CCNc4ccnc5cc(Cl)ccc45)nn3)C/C(=C\c3ccc(C)cc3)C2=O)cc1 | -31.1% (active)
2 | Fc1cccc(COc2ccc(Nc3ncnc4onc(-c5ccccc5)c34)cc2)c1 | 9.54% (active)
3 | C[C@@H]1C[C@H]2C(=O)O[C@@H](C)[C@H](NC(=O)[C@H](Cc3cc(F)cc(F)c3)NC(=O)Nc3ccc(C4CC4)cc3F)C(=O)N3CCC[C@H]3C(=O)N3CCCC[C@H]3C(=O)N[C@@H](C)C(=O)N2C1 | -16.1% (active)
4 | O=C1c2cccc3c(-c4ccc5c(c4)ncn5C4CCCCC4)ccc(c23)C(=O)N1CCO | 78.9%
5 | Cc1ccc(S(=O)(=O)n2cc(C3C(Cl)C(=O)N3c3ccc(N4CCOCC4=O)cc3)c3ccccc32)cc1 (configuration not stated) | 67.6%
6 | COC(=O)CC1=C(C)/C(=C/c2[nH]c(-c3ccc[nH]3)cc2OC)N=C1C | 19%
7 | COc1ccc2c(c1)OC1=C(C(=O)OC1)C2c1cc(OC)c(OC)c(OC)c1 (configuration not stated) | -5.94% (active)
8 | C#CCOc1ccc(C2=NN(CCCC)C3N=C(Cl)c4ncn(CCCC)c4N23)cc1OCC#C (configuration not stated) | 80.4%
9 | CC/C(=C\c1ccc(OC)cc1)C(=O)c1ccc(OC)cc1 | 79.2%
10 | COc1cccc(-c2nnc(COc3ccc(-c4nc5ccc(C)cc5[nH]4)cc3OC)o2)c1 | 71%
11 | CC(=O)N1N=C(CCC(=O)c2nc3ccc([N+](=O)[O-])cc3[nH]2)OC1c1ccc(O)cc1 (configuration not stated) | 108%
12 | C[n+]1ccc(CCc2c[nH]c3ccccc23)cc1 | 14.4%
